Here are results for 1 sequence from publication PMC7862700, “An all-to-all approach to the identification of sequence-specific readers for epigenetic DNA modifications on cytosine”.

Holding throughout (test): DAPPL (digital affinity profiling via proximity ligation, sequencing); 10 mM Tris-HCl pH 7.5, 50 mM NaCl, 1 mM DTT, 4% glycerol, room temperature, 30 min; GST-TFs on glutathione beads, 16-mer random dsDNA library, 0.1% formaldehyde crosslink after washing; high values mean tight binding
One experiment deals with T1, FLI1 (Homo sapiens, UniProt Q01543 1-452).
T1 sequence: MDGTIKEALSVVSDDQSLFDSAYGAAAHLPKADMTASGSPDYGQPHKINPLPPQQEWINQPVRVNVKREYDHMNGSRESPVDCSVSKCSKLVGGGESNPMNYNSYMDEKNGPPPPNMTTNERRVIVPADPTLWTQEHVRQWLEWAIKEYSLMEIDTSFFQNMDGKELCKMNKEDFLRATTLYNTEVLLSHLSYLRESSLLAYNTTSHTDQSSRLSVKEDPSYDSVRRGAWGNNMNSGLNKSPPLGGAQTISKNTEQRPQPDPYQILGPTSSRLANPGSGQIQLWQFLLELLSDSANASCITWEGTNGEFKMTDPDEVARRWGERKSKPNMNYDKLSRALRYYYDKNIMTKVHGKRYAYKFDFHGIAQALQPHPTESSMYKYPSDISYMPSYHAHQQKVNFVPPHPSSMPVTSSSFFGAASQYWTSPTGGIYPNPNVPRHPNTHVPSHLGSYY
As to conditions: protein: recombinant; tags: N-terminal GST; dsDNA, one strand shown. The procedure, abridged:
(§1)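 Each value of binding signal is a hexamer's read frequency for a factor divided by the same hexamer's frequency in the tag-only sample. Barcoded, bead-captured GST fusions of human transcription factors made in yeast were pooled with that sample and incubated with 200 nmole of a random double-stranded 16-mer DNA library in Tris/NaCl/DTT/glycerol buffer at room temperature for 30 min. Washing, 0.1% formaldehyde crosslinking, proximity ligation, PCR and Illumina NextSeq500 sequencing followed.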

Another experiment addresses T2, ELK1 (Homo sapiens, UniProt P19419 1-428).
T2 sequence: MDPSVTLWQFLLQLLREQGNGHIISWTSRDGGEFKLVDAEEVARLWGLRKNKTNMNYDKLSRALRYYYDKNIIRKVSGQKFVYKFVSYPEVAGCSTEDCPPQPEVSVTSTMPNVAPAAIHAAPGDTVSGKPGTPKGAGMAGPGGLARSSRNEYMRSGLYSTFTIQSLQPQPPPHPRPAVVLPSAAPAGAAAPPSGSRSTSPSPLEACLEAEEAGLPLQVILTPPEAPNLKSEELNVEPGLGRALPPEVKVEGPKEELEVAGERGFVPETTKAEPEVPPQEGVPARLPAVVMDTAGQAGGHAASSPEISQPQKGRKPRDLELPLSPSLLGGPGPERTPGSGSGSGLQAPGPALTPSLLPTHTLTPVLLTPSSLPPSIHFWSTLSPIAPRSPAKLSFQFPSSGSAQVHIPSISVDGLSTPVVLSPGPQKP
Conditions: protein: recombinant; tags: N-terminal GST; dsDNA, one strand shown. A digest of the protocol:
as §1

The next experiment deals with T3, GABPA (Homo sapiens, UniProt Q06546 1-454).
T3 sequence: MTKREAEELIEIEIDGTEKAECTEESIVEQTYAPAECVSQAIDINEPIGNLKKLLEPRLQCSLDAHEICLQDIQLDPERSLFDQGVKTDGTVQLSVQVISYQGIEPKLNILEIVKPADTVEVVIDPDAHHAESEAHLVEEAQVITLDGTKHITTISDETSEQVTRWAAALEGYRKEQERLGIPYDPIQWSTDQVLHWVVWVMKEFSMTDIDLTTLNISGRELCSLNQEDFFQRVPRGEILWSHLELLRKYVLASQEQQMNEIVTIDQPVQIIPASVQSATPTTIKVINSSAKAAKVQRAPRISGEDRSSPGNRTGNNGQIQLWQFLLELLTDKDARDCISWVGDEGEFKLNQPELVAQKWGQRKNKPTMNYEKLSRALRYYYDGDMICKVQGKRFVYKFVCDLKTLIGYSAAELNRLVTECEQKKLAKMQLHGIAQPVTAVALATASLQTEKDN
Conditions: protein: recombinant; tags: N-terminal GST; dsDNA, one strand shown. The procedure, abridged: as §1

The target in a further experiment is T4, ERG (Homo sapiens, UniProt P11308 1-479).
T4 sequence: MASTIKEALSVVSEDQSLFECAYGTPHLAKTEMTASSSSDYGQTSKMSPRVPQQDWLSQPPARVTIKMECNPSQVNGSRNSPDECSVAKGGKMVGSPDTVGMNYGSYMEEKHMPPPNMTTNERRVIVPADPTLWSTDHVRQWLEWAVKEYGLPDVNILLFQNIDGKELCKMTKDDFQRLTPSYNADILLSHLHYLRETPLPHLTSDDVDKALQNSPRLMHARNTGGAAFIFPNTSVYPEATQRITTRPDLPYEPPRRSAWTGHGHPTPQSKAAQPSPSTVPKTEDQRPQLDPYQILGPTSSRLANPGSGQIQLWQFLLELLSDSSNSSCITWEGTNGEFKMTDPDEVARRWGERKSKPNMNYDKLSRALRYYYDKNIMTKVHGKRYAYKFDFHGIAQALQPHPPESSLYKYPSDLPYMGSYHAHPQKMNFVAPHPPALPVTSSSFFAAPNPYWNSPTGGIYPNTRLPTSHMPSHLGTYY
As to conditions: protein: recombinant; tags: N-terminal GST; dsDNA, one strand shown. The procedure, abridged: as §1

A further experiment has as its target ELF1 (Homo sapiens, UniProt P32519 1-619). As to conditions: protein: recombinant; tags: N-terminal GST; dsDNA, one strand shown. The procedure, abridged: as §1
The target in another experiment is T5, EHF (Homo sapiens, UniProt Q9NZC4 1-300).
T5 sequence: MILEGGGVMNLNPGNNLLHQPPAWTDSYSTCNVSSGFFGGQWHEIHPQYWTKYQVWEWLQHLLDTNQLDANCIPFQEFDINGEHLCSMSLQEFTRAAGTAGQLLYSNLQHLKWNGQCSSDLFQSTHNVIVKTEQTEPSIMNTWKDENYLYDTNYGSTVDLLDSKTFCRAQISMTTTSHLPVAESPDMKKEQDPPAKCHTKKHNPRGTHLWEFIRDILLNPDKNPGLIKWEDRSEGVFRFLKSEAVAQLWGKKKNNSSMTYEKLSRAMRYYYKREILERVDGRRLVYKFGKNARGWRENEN
Conditions: protein: recombinant; tags: N-terminal GST; dsDNA, one strand shown. The procedure, abridged: as §1

Another experiment concerns the target SPI1 (Homo sapiens, UniProt P17947 1-270). Conditions: protein: recombinant; tags: N-terminal GST; dsDNA, one strand shown. A digest of the protocol: as §1
The target in a further experiment is SPIB (Homo sapiens, UniProt Q01892 1-262). As to conditions: protein: recombinant; tags: N-terminal GST; dsDNA, one strand shown. The procedure, abridged:
as §1

The next experiment concerns the target T6, ELK3 (Homo sapiens, UniProt P41970 1-407).
T6 sequence: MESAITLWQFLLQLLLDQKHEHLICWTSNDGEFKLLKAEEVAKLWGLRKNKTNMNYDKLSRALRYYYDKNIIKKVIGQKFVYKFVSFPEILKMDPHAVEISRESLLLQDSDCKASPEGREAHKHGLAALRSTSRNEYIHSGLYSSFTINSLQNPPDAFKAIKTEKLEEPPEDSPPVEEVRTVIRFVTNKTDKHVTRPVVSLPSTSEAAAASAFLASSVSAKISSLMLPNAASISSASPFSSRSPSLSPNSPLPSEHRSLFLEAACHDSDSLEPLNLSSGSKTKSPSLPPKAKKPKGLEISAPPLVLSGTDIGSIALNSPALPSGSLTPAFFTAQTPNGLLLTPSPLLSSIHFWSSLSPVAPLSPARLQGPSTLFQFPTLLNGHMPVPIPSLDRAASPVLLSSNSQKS
Conditions: protein: recombinant; tags: N-terminal GST; dsDNA, one strand shown. The procedure, abridged:
as §1

In the next experiment the target is ETV5 (Homo sapiens, UniProt P41161 1-510). As to conditions: protein: recombinant; tags: N-terminal GST; dsDNA, one strand shown. A digest of the protocol:
as §1

A further experiment deals with HSF1 (Homo sapiens, UniProt Q00613 1-529). As to conditions: protein: recombinant; tags: N-terminal GST; chain copies: 3; dsDNA, one strand shown. The procedure, abridged:
as §1

The target of a further experiment is T7, SPIC (Homo sapiens, UniProt Q8N5J4 1-248).
T7 sequence: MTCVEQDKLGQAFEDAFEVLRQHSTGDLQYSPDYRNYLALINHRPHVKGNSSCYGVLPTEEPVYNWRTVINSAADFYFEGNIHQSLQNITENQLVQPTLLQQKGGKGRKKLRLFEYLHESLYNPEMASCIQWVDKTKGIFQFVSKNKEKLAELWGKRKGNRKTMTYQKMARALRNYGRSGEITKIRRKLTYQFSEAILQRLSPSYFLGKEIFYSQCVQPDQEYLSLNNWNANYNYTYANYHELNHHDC
As to conditions: protein: recombinant; tags: N-terminal GST; dsDNA, one strand shown. The procedure, abridged: as §1

Another experiment addresses T8, ETV2 (Homo sapiens, UniProt O00321 1-342).
T8 sequence: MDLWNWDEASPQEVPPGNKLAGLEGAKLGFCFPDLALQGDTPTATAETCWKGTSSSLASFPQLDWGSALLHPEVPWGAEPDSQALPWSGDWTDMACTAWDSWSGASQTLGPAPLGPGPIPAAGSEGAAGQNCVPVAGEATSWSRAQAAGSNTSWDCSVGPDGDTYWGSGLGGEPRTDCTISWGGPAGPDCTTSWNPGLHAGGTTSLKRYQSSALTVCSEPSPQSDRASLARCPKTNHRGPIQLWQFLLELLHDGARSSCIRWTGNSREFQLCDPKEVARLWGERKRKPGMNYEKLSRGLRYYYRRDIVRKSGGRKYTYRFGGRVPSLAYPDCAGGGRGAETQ
Conditions: protein: recombinant; tags: N-terminal GST; dsDNA, one strand shown. The procedure, abridged: as §1

For another experiment, the target named is CRX (Homo sapiens, UniProt O43186 1-299). Conditions: protein: recombinant; tags: N-terminal GST; dsDNA, one strand shown. A digest of the protocol:
as §1

Sequence of CRX (O43186 whole entry): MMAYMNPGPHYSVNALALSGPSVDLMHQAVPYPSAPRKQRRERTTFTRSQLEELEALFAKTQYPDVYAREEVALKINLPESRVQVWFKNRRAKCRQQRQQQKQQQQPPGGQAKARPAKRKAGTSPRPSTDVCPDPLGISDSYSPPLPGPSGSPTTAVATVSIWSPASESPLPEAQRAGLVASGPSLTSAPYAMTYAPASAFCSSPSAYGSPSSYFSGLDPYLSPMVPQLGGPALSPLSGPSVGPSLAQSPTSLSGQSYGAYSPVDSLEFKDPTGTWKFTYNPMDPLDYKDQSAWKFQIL
Sequence of ELF1 (P32519 whole entry): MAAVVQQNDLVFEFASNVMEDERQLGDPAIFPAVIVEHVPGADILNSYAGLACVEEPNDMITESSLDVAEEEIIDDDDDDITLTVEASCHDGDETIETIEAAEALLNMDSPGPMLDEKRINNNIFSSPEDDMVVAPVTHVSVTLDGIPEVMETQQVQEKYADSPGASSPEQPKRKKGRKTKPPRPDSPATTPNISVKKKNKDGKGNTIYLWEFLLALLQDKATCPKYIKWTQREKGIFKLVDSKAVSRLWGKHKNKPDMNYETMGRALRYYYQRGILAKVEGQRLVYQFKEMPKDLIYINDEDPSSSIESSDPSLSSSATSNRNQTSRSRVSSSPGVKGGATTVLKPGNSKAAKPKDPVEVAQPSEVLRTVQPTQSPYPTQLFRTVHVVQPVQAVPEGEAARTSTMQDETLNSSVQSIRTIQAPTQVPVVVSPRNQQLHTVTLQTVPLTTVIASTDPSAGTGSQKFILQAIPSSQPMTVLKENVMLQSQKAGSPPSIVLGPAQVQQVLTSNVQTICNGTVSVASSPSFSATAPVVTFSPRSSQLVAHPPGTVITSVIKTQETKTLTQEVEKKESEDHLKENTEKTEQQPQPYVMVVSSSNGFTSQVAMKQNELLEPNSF
Sequence of SPIB (Q01892 whole entry): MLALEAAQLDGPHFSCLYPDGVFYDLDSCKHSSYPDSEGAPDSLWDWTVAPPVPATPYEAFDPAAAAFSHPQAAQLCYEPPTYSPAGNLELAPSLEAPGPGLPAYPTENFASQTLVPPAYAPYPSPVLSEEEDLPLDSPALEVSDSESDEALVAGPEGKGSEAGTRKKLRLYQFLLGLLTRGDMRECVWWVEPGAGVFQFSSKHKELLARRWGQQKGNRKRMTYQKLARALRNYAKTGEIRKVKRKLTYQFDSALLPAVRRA
Sequence of HSF1 (Q00613 whole entry): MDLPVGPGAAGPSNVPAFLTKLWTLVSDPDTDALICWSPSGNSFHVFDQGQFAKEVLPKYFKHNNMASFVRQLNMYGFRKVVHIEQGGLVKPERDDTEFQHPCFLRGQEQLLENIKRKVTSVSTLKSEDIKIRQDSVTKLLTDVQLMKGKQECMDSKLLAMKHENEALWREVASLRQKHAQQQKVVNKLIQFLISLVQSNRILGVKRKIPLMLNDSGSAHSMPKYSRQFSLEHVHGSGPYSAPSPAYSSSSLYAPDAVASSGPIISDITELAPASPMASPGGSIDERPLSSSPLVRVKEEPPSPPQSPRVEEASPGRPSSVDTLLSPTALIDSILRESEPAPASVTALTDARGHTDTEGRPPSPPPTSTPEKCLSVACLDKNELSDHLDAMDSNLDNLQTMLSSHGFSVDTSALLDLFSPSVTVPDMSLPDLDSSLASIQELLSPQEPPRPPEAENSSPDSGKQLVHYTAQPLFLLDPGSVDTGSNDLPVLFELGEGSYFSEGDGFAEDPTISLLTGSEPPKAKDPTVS
Sequence of ETV5 (P41161 whole entry): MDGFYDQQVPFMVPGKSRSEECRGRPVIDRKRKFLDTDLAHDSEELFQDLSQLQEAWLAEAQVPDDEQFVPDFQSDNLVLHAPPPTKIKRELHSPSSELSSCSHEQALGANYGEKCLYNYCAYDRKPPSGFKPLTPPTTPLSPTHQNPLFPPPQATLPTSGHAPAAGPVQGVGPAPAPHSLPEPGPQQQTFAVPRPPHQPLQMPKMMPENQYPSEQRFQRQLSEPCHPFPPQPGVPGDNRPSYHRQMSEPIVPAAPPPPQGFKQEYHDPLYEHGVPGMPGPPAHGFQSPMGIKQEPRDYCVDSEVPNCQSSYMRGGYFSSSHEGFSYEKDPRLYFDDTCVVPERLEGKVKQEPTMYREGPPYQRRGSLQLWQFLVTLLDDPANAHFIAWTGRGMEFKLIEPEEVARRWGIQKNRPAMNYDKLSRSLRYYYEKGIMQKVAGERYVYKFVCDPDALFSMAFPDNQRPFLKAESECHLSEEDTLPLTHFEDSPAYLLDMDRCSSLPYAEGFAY

For TACTAG, the binding signal with FLI1 was 1.09 fold enrichment (6-mer frequency, TF over GST control); with ELK1 it was 1.09 fold enrichment (6-mer frequency, TF over GST control); in the experiment with GABPA, 1.07 fold enrichment (6-mer frequency, TF over GST control); with ERG it was 1.06 fold enrichment (6-mer frequency, TF over GST control); with ELF1, 1.11 fold enrichment (6-mer frequency, TF over GST control); with EHF it was 1.09 fold enrichment (6-mer frequency, TF over GST control). Besides, the binding signal is 1 fold enrichment (6-mer frequency, TF over GST control) with SPI1; 1 fold enrichment (6-mer frequency, TF over GST control) with SPIB; 1.05 fold enrichment (6-mer frequency, TF over GST control) with ELK3; 1.05 fold enrichment (6-mer frequency, TF over GST control) with ETV5; 1.81 fold enrichment (6-mer frequency, TF over GST control) with HSF1; 1.02 fold enrichment (6-mer frequency, TF over GST control) in the experiment with SPIC. In addition, the binding signal with ETV2 is 1.17 fold enrichment (6-mer frequency, TF over GST control); with CRX it was 1.3 fold enrichment (6-mer frequency, TF over GST control).
